Laboratory results as given in article PMC12040169 (PLOS Biology, 2025).

system: T1, CTL2-GFP (C. trachomatis L2/434/Bu, GFP-expressing); parameters: species or system HeLa; Intracellular C. trachomatis growth in HeLa cells, bulk GFP fluorescence relative to DMSO; conditions: bulk GFP, single well; 28.5 h, 10 µM; inhibitor
T1 construct: L2/434/Bu, GFP-expressing
Protocol: MICs were calculated as described above.

Row | SMILES | % of control remaining [%]
1 | CCOC(=O)CC(C)(O)P(=O)(OC)OC (stereo not drawn) [CBK261287] | 100
2 | O=C(c1cccc(S(=O)(=O)F)c1)N1CCCCC1 [CBK074224] | 100.074
3 | S=P(Oc1ccccc1)(Oc1ccccc1)Oc1ccccc1 [CBK260987] | 100
